Reference: PubChem BioAssay AID588811 (Broad Institute, 2011)
Entries with a potency or affinity are not part of this list. Activity calls are given as the source filed them.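 The calls were made as follows: active = compounds lowering signal whose fitted half-maximal concentration is at most twice the top tested dose; inconclusive = flat curve with 30 to 70% inhibition, or poor fit; inactive = the rest.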

biological target: Dual specificity protein kinase CLK1 (Homo sapiens) (UniProt P49759); test: inhibition of human CLK1 activity – biochemical, cherry-picked samples, selectivity assay for Dyrk1A inhibitor project, dose response (AID 588811); conditions: recombinant CLK1, ADP-Glo luminescence, 2 h; series mostly up to 12 µM; activity change, negative = inhibition: at the top concentration
Sequence (P49759 whole entry, looked up): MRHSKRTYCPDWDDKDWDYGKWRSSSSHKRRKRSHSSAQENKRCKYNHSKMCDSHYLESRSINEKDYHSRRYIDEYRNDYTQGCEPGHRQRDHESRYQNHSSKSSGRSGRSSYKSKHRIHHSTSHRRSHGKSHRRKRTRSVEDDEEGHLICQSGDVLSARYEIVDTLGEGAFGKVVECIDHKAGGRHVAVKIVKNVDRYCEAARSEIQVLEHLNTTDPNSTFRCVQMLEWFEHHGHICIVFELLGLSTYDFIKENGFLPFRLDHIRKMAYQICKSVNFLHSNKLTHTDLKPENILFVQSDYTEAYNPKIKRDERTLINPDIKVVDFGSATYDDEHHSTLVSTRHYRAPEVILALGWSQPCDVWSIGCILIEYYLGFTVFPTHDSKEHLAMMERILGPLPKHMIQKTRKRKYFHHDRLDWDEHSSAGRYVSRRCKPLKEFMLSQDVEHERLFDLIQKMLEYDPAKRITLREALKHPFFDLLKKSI

SMILES | activity change, negative = inhibition
Cc1noc(NS(=O)(=O)c2ccc(NC(=O)c3oc4ccc(F)cc4c3C)cc2)c1C | -34% (inactive)
Clc1ccc(CNc2nccc(-c3ccc4cn[nH]c4c3)n2)cc1Cl | -19.6% (inactive)
Clc1ccc(CNc2cc(-c3ccc4c(c3)OCO4)ncn2)cc1 | -23.3% (inactive)
CC(=O)Nc1cccc(NC(=O)c2cc3ccccc3o2)c1 | -17% (inactive)
O=C(NCc1ccco1)c1sc2ccccc2c1Cl | -12.3% (inactive)
Cc1ccnc(NC(=O)c2cccc(S(=O)(=O)N3CCN(c4ccccc4)CC3)c2)c1 | -5.91% (inactive)
Clc1cc(Cl)cc(CNc2cc(-c3ccc4c(c3)OCO4)ncn2)c1 | -20% (inactive)
COc1cccc(-c2sc3ccccc3c2-c2ccc(OCCN3CCCC3)cc2)c1 | -9.56% (inactive)
Clc1ccccc1-c1ccc2ncnc(NCc3ccc4c(c3)OCO4)c2c1 | -3.63% (inactive)
N#Cc1c(C(F)(F)F)cc(-c2cccc(Cl)c2)[nH]c1=O | -15.6% (inactive)
N#CCSc1nc(Nc2ccc3c(c2)OCO3)c2ccccc2n1 | -4.57% (inactive)
COCCNC(=O)c1ccc2c(c1)nc(C)n2-c1cccc(F)c1 | -16.5% (inactive)
COc1cccc(Nc2nc(NCCO)c3ccccc3n2)c1 | -8.29% [at 1.35 µM] (inactive)
COc1ccc2c(Cl)c(C(=O)NCc3ccco3)sc2c1 | -35.8% (inactive)
Fc1cccc(Nc2nc(-c3ccncc3)nc3ccccc23)c1 | -43.5% (inactive)
Cc1c(-c2ccnc(NCc3ccc(Cl)cc3)n2)sc(=O)n1C | -45% (inactive)
CCCC(=O)Nc1nc(-c2ccc3c(c2)OCCO3)cs1 | -24.5% (inactive)
